# ± gives the uncertainty stated by the source.
# System: Candidatus Liberibacter solanacearum in potato hairy roots
# Assay: relative CLso titer (% of untreated control); higher = less inhibition of bacterial titer
# Details: 10 µM; 72 h
# Protocol: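 Primary screen of ~220 Spectrum collection (MicroSource) compounds at 10 µM (0.1% DMSO) on Candidatus Liberibacter solanacearum-infected potato hairy roots in multi-well plates (Gamborg B-5 medium, vacuum infiltrated, 21 °C, dark, 72 h). CLso titer was measured by qPCR of 16S rDNA normalised to potato RPL2 (2^-ddCq), pairwise-standardised against untreated controls, averaged over two biological replicates and expressed as % of untreated.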
row,Compound,relative CLso titer [%]
1,COc1ccc(CNc2nc(N3CCC[C@H]3CO)ncc2C(=O)NCc2ncccn2)cc1Cl,110 ± 46
2,CCCN(CCC)C(=O)C(CCC(=O)O)NC(=O)c1ccccc1 (stereo not given),52.8 ± 27
3,C[C@H]1c2cccc(O)c2C(=O)C2=C(O)[C@]3(O)C(=O)C(C(N)=O)=C(O)[C@@H](N(C)C)[C@@H]3[C@@H](O)[C@@H]21,125 ± 12
4,CC(C)CCCC(C)N (stereo not given),93.3 ± 14
5,COc1ccc(C[C@H](N)C(=O)N[C@H]2[C@@H](O)[C@H](n3cnc4c(N(C)C)ncnc43)O[C@@H]2CO)cc1,91.8 ± 5.9
6,CCCNC(=O)NS(=O)(=O)c1ccc(Cl)cc1,38.9 ± 4.5
7,O=C(O)c1cc(=O)c2c(OCC(O)COc3cccc4oc(C(=O)O)cc(=O)c34)cccc2o1,58 ± 9.1
8,O=C(O)CN1C(=O)c2cccc3cccc(c23)C1=O,145 ± 46
9,NC(=O)N1c2ccccc2C=Cc2ccccc21,58.7 ± 10
10,O=C(O)P(=O)(O)O,165 ± 29
11,C#C[C@]1(OC(C)=O)CC[C@H]2[C@@H]3CCC4=CC(=NO)CC[C@@H]4[C@H]3CC[C@@]21CC (mixture of isomers),64.9 ± 10
12,CC1(C)OC(=O)C(OCC2CC2)=C1c1ccc(S(C)(=O)=O)cc1,53.8 ± 6.5
13,CCN(CC)C(=O)N1CCN(C)CC1,106 ± 9.8
14,O=S(=O)(O)CCS,110 ± 3.6
15,Cc1ccc(C(=O)Nc2ccc(S(=O)(=O)O)c3cc(S(=O)(=O)O)cc(S(=O)(=O)O)c23)cc1NC(=O)c1cccc(NC(=O)Nc2cccc(C(=O)Nc3cc(C(=O)Nc4ccc(S(=O)(=O)O)c5cc(S(=O)(=O)O)cc(S(=O)(=O)O)c45)ccc3C)c2)c1,141 ± 37
16,Cn1c(=O)c2c(ncn2C)n(C)c1=O,42.2 ± 4.3
17,CCN(CC)C(=S)SSC(=S)N(CC)CC,82.7 ± 6
18,O=C(O)CN(CCN(CC(=O)O)CC(=O)O)CC(=O)O,228 ± 120
19,O=C(O)CCC(=O)Nc1ccc(S(=O)(=O)Nc2nccs2)cc1,100 ± 28
20,COC(=O)C1=C(C)NC(C)=C(C(=O)OCCN(C)Cc2ccccc2)C1c1cccc([N+](=O)[O-])c1 (stereo not given),121 ± 15

# From the supplement of paper PMC7669877
